# ChEMBL document CHEMBL3988442, “University of Dundee, Small-Polar-MMV Screening Library” (2021)
# For part of these data: Potency and affinity values are given separately.
# Assays:
# Parameters in all cases: scale not given: direction of the effect not stated beside the values
# [1] = biological target: Protein translocase subunit SecA (Escherichia coli (strain K12)) (UniProt P10408); assay: Assay to Identify E. coli SecA ATPase Inhibitors; assay type: functional; conditions: 30 µM
# [2] = biological target: T1, Ubiquitin-activating enzyme e1, putative (Leishmania donovani (strain BPK282A1)) (UniProt E9BSI1); assay: Leishmania donovani Ubiquitin Activating Enzyme (LdE1); assay type: functional; conditions: 30 µM
# T1 sequence (whole entry): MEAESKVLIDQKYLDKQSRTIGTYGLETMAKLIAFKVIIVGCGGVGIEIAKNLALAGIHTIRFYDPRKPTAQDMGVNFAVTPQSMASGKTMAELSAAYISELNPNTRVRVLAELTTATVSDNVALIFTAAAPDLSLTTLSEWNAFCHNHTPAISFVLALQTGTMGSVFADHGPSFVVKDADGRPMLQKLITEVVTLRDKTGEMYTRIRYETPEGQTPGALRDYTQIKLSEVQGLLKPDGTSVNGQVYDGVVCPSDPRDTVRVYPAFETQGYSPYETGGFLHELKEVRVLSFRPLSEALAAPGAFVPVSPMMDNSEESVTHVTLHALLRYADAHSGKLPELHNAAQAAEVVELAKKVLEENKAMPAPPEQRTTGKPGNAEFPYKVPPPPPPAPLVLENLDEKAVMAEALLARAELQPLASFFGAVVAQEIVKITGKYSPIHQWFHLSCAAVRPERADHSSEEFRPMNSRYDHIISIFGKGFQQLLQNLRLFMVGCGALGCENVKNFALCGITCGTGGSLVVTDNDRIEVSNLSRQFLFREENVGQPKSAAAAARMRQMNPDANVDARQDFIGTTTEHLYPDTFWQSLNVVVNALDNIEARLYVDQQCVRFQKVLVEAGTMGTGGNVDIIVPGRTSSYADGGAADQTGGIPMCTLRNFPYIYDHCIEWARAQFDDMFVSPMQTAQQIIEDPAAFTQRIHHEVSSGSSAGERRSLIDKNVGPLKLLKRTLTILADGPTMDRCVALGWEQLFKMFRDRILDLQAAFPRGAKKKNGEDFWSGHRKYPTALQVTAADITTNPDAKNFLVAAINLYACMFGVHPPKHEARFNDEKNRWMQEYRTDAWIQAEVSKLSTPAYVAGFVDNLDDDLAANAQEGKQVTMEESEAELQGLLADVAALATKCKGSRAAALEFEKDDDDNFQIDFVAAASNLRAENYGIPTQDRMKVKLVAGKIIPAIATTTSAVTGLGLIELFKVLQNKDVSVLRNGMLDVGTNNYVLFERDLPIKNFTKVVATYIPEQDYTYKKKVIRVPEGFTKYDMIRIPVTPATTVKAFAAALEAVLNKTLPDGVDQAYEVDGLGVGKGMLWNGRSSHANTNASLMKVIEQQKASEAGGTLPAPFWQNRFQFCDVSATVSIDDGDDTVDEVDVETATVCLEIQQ
# [3] = biological target: Sialic acid-binding Ig-like lectin 9 (Homo sapiens) (UniProt Q9Y336); assay: Hs-Siglec9 ALPHAscreen SOP 20170721; conditions: 10 µM
# Trypanosoma cruzi = assay: Trypanosoma cruzi phosphomannomutase and mannose-1-phosphate guanylyltransferase assay; assay type: functional; conditions: 10 µM
# [4] = biological target: T2, Arginase-2, mitochondrial (Homo sapiens) (UniProt P78540); assay: in vitro enzyme assay to detect the production of urea directly proportional to the activity of Arginase II; assay type: functional; conditions: 33.3 µM; note: in the data most compounds retested in dose-response had high values
# T2 sequence (whole entry): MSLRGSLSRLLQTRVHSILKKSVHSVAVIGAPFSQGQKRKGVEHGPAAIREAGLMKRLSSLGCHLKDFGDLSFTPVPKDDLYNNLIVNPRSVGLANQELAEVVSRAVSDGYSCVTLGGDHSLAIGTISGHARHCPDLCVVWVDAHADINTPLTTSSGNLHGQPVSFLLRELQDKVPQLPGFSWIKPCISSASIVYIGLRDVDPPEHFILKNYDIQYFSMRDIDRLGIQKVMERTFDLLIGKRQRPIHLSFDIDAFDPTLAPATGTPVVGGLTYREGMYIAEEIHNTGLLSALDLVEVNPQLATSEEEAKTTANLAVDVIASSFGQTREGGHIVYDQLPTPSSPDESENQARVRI
# [5] = biological target: T3, Proteasome subunit beta (Trypanosoma cruzi) (UniProt O96673); assay: Trypanosoma cruzi proteasome chymotrypsin-like activity (TcProtChymo) assay.; note: in the data most compounds retested in dose-response had high values; assay type: functional; conditions: 9.37 µM
# T3 sequence (whole entry): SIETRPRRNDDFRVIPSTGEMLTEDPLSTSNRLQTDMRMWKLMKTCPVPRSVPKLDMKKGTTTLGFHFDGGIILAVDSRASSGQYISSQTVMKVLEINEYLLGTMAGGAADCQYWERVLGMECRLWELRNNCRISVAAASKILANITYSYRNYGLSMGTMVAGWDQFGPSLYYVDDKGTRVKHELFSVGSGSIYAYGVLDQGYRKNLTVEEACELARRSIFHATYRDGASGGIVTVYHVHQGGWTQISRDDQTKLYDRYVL
# Homo sapiens = species on record: Homo sapiens; assay: To identify inhibition of the IFN signalling (Jak-Stat) pathway via expression of an eGFP reporter gene under the control of an IFN-stimulated response element (ISRE) containing MxA promoter.; assay type: functional; conditions: 30 µM
# [6] = biological target: T4, Tyrosyl-tRNA synthetase, putative (Trypanosoma cruzi (strain CL Brener)) (UniProt Q4DSP6); assay: Trypanosoma cruzi tyrosyl tRNA synthetase (TcYRS) _High Tyrosine SOP; assay type: functional; conditions: 30 µM; note: in the data most compounds retested in dose-response had high values
# T4 sequence (whole entry): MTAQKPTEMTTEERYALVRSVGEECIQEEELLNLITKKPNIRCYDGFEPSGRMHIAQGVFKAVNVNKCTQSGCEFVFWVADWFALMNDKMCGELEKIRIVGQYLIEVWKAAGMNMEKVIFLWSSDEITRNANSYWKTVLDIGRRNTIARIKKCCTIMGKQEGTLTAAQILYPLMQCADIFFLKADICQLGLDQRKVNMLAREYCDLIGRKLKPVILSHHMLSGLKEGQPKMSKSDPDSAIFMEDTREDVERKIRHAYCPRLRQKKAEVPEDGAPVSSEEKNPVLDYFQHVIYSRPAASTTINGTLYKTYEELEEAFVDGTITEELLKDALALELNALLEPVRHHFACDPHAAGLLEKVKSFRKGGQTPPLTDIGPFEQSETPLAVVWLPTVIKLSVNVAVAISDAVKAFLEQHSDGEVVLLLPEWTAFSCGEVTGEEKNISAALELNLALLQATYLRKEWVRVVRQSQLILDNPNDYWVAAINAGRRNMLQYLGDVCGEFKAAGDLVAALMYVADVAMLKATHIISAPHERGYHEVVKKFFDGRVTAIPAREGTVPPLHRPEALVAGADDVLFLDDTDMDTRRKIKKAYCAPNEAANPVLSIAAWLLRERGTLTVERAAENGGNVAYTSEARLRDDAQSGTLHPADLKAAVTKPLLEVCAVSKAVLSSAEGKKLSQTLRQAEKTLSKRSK
# [7] = biological target: T4, Tyrosyl-tRNA synthetase, putative (Trypanosoma cruzi (strain CL Brener)); assay: Trypanosoma cruzi tyrosyl tRNA synthetase (TcYRS) SOP; assay type: functional; conditions: 30 µM
# [8] = biological target: Chromo domain-containing protein 1 (Saccharomyces cerevisiae (strain ATCC 204508 / S288c) (Baker's yeast)) (UniProt P32657); assay: ScCHD-1 Enzyme Inhibition Assay; assay type: functional; conditions: 30 µM; note: in the data most compounds retested in dose-response had high values
# Sequence of Chromo domain-containing protein 1 (Saccharomyces cerevisiae (strain ATCC 204508 / S288c) (Baker's yeast)) (P32657 whole entry, the tested form may be a part): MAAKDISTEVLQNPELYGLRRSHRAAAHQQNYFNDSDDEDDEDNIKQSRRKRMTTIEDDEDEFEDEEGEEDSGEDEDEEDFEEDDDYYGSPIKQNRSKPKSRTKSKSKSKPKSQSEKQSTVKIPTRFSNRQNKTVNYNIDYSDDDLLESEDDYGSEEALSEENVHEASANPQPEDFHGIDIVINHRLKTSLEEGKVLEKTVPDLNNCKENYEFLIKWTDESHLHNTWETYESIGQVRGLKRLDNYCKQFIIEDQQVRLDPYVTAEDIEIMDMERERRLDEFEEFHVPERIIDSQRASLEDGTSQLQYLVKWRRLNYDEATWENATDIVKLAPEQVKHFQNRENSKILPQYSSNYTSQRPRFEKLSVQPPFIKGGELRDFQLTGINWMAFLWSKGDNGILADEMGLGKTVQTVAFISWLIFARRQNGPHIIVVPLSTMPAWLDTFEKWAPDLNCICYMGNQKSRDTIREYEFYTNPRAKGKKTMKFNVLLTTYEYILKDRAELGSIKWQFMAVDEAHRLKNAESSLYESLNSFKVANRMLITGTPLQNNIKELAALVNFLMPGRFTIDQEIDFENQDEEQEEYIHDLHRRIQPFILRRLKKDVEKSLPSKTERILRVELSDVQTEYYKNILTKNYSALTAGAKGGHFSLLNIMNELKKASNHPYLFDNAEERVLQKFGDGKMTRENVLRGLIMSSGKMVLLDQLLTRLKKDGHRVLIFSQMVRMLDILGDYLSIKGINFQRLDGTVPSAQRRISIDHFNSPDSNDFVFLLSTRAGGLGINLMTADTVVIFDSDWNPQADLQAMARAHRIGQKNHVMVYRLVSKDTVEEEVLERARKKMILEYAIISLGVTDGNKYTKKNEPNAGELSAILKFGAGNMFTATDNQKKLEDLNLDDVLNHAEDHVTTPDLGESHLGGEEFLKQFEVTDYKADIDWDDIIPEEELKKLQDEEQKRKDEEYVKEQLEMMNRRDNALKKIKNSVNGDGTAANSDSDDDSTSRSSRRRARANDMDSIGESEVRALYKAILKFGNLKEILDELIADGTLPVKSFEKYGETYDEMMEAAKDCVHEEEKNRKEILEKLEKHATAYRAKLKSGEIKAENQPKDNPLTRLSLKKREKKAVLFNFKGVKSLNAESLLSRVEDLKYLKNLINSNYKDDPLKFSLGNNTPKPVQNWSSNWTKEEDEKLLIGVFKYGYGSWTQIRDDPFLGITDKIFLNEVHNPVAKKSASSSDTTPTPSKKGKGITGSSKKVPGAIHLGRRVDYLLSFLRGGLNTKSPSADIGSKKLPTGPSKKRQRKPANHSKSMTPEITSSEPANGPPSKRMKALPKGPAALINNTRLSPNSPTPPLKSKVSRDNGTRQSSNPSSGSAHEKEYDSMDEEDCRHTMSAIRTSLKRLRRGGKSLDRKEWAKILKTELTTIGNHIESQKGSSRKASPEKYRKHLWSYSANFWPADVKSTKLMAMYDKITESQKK
# Sequence of Sialic acid-binding Ig-like lectin 9 (Homo sapiens) (Q9Y336 whole entry): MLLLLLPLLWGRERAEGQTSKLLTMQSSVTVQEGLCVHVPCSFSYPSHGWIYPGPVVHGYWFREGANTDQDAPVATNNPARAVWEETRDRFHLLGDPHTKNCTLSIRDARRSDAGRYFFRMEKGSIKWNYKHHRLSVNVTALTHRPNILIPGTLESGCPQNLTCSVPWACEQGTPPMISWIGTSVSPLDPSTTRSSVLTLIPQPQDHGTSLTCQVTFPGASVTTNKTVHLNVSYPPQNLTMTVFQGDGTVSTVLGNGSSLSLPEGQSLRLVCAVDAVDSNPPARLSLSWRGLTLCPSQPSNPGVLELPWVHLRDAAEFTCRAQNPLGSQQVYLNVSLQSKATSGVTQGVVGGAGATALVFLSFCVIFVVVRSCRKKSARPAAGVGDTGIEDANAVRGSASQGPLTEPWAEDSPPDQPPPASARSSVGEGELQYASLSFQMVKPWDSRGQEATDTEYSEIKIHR
# Sequence of Protein translocase subunit SecA (Escherichia coli (strain K12)) (P10408 whole entry): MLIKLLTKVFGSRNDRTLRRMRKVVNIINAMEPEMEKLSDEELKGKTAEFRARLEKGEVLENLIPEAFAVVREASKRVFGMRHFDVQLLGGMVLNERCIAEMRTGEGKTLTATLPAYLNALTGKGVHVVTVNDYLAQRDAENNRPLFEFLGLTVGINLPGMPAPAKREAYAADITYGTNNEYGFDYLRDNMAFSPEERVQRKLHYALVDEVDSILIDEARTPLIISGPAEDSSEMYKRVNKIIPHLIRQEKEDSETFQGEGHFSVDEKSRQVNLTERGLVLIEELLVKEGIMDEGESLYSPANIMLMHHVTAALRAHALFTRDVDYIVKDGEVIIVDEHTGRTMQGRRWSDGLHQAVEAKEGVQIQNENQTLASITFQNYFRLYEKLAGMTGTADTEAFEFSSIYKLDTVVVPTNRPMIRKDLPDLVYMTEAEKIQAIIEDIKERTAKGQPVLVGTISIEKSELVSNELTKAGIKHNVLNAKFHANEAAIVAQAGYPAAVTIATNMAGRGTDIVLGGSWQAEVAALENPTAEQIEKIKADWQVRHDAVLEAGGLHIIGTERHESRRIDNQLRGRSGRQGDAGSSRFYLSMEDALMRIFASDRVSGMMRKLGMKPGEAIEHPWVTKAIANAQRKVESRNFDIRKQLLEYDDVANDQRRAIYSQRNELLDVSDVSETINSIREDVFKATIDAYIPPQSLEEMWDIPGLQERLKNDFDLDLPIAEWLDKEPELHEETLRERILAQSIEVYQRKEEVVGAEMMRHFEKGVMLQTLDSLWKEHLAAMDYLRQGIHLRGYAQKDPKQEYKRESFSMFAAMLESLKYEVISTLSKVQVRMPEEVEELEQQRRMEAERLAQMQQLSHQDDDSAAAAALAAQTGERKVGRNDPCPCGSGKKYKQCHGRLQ
Structure (SMILES),Percent Effect [1] [%],Percent Effect [2] [%],Percent Effect [3] [%],Percent Effect (Trypanosoma cruzi) [%],Percent Effect [4] [%],Percent Effect [5] [%],Percent Effect (Homo sapiens) [%],Percent Effect [6] [%],Percent Effect [7] [%],Percent Effect [8] [%]
COCCc1noc(CN2CCCCC2Cn2nc(C)cc2C)n1 (stereo not given),-2.9,-2.6,13.8,-1.68,2.25,-3.51,-5.82,0.98,7.06,9
Cn1cc(NC(=O)N2CCC(CN3CCCC3)CC2)ccc1=O,-0.732,7.69,7.22,-1.78,11.1,1.79,14.5,3.35,6.02,0.924
COCCN1C[C@H]2[C@@H](C1)N(C(=O)c1cccs1)CC[C@H]2OC,-5.76,-108,1.61,7.11,-6.07,4.5,-13.9,1.58,7.69,1.4
Cc1noc(C2CCN(C(=O)CCc3nccs3)CC2)n1,0.362,17.9,-8.4,-1.78,3.28,5.72,17.8,6.22,13.2,-4.78
CCc1ncc2c(n1)CN(CC(=O)Nc1ccc(Cl)cn1)CC2,-4.26,-2.67,4.13,1.21,2.66,4.83,4.95,8.95,7.69,-9.89
CC(C)(C)C(O)CN1CCN(C(=O)c2cccc3[nH]ncc23)CC1 (stereo not given),-8.1,20.5,-18.1,4.41,-0.41,20.4,1.83,3.35,22.9,22.1
CC(C)CNc1nc(C(=O)/N=c2\[nH]nc(C(C)(C)C)s2)cs1,2.26,8.11,-0.928,-8.83,1.75,12.3,19.4,5.85,17.1,1.47
CCCN1CCCn2nc(CNS(=O)(=O)c3ccc(C)cc3)cc2C1,-8.28,2.7,2.48,-5.72,-3.85,10.3,5.89,3.72,9.76,-1.82
Cc1ccc(-c2nc(CNCC3CN(C)CCO3)cs2)o1 (stereo not given),0.253,28.6,-5.08,6.53,-12.9,25.4,20,6.86,21.2,-12.3
Cc1cc(C)n(CC2CCCCN2C(=O)c2ccc3c(c2)OCO3)n1 (stereo not given),-0.864,5.33,-0.84,-6.22,1.33,7.38,8.9,2.63,10.3,-0.951
CCCc1cc(CNC(=O)C2CCOc3ccccc3C2)on1 (stereo not given),-1.27,10.8,3.17,2.62,15.7,10.8,29.7,5.85,14.6,-2.75
COc1cc(C)nc(N2CCN(C(=O)COCC(F)(F)F)CC2)n1,-3.6,7.69,-1.63,-1.22,1.64,3.16,22.4,4.31,8.43,-3.52
